# Data: PMC4336329 (PLoS ONE, 2015)
# Hit rate of the full screen: of about 310,000 compounds, about 2,200 (0.71%) showed an effect of 50% or more. The effect is printed as a negative number. The list comes from a sample in which strong results are over-represented; it also holds similar structures and randomly drawn compounds.
# Molecular target: human ether-à-go-go-related gene (hERG) potassium channel (human, UniProt Q12809)
# Assay: primary screen, population patch clamp on CHO cells stably expressing hERG; higher = less effect of the substance
# Chain of human ether-à-go-go-related gene (hERG) potassium channel (Q12809 whole entry, looked up): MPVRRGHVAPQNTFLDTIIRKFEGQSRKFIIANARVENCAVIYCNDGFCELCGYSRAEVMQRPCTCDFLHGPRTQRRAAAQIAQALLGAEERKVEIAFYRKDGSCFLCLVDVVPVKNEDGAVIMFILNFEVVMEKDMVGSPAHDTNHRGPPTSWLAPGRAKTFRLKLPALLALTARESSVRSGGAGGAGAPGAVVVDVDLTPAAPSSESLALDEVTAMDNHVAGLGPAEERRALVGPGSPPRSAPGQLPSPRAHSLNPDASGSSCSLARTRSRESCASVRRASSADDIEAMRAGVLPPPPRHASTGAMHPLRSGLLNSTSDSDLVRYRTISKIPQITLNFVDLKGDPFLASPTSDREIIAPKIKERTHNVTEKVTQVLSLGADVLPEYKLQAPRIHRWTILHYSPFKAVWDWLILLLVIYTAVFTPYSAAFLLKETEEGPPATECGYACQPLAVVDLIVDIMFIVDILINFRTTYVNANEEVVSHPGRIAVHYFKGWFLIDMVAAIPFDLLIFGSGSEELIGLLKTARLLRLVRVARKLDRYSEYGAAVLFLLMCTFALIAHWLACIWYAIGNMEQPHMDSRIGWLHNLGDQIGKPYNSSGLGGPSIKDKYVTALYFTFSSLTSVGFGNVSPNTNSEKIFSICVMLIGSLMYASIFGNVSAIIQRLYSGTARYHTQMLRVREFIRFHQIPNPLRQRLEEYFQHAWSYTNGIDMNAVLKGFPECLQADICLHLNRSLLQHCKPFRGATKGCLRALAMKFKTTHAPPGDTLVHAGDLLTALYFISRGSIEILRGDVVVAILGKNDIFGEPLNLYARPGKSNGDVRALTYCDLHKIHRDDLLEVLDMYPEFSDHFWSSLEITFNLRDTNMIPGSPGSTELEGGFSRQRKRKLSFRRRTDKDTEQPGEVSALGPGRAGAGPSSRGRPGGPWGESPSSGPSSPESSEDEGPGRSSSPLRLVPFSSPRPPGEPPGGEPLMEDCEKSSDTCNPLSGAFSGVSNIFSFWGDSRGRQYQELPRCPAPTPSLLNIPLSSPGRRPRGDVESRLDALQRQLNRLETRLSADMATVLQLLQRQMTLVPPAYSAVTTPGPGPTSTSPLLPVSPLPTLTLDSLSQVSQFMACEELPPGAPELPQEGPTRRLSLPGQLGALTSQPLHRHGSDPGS
row,SMILES,"hERG current change (%, negative = inhibition) at 1uM"
1,Cc1ccc(C(=O)Oc2cc(C)n(C)c(=O)c2)cc1,5.86%
2,CC(=O)Nc1cccc(NC(=O)CSc2nccn2Cc2ccccc2)c1,14.4%
3,CC(=O)c1ccc(NC(=O)/C(=C\c2ccco2)NC(=O)c2ccco2)cc1,4.96%
4,COc1ccccc1-c1nnc2sc(-c3cc4ccccc4o3)nn12,-0.794%
5,Cc1ccc(S(=O)(=O)N(C)C)cc1NC(=O)COC(=O)C1CCCC1,-0.454%
6,CCC(C)N(C)Cc1cccc(C2(O)CCN(S(=O)(=O)c3ccc(F)c(C)c3)CC2)c1 (stereo not shown),-71.2%
7,O=C1CCN(CCc2ccccc2)CCN1[C@H](CSc1ccc(Br)cc1)c1ccccc1,-18.8%
8,Cl.O=C(CN1CCN(C2CCCCC2)CC1)Nc1cccc2ccccc12,4.28%
9,COc1ccc(CN2CCC(Oc3cc(C(=O)NC4CC4)ccc3OC)CC2)c(O)c1,-87.5%
10,COC(=O)C1CCN(C(=O)Cc2ccc(C)cc2)CC1,10.2%
11,CC(C)c1ccc(NC(=O)CSc2nnc(-c3ccccn3)n2C)cc1,-4.65%
12,COc1cc(CN2CCC(n3nccc3NC(=O)CCCc3ccccc3)CC2)ccc1O,-5.54%
13,O=C(CN1CCN(S(=O)(=O)c2ccc(F)cc2)CC1)Nc1ccc2c(c1)OCO2,-8%
14,COc1ccc(C2CC(c3ccccc3)=NN2C(=O)c2ccc(Cl)c([N+](=O)[O-])c2)cc1 (stereo not shown),9.38%
15,CC(C(=O)N(C)Cc1ccccc1)N1CCN(C/C=C/c2ccccc2)CC1 (stereo not shown),-73.5%
16,CCCCN(C)CCCNC(=O)c1cc(-c2cccnc2)nc2ccccc12,-20.2%
17,CCOc1ccc(NC(=O)CN2CCN(CC(=O)Nc3ccc4c(c3)OCO4)CC2)cc1,-80.9%
18,Cc1ccccc1OCC(O)CN1CCN(C)CC1.Cl (stereo not shown),5.66%
19,CCN(CC)c1ccc(/C=C/c2ccc3ccc(OC)cc3[n+]2CC)cc1.[I-],-85%
20,O=C(Cc1ccc(Br)cc1)Nc1cccc(-c2cn3c(n2)SCC3)c1,12.2%
21,O=C(c1cc2ccccc2oc1=O)N1CCN(CCc2ccccc2)CC1,-60.4%
22,CCOC(=O)C1(CCOc2ccccc2)CCN(Cc2cccc(OC)c2O)CC1,-54.1%
23,CN(C)CCCN(C(=O)c1ccco1)c1nc(-c2ccc(Cl)cc2)cs1.Cl,-70.8%

row,SMILES,"hERG current change (%, negative = inhibition) at 1uM"
1,COc1ccccc1CCc1nnc(CCC(=O)N(C)Cc2cccc3cnccc23)o1,-53.3%
2,O=C1CC(N2CCN(C/C=C/c3ccccc3)CC2)C(=O)N1Cc1cccs1 (stereo not shown),-50.8%
3,Cc1ccc(OCCOCCn2cnc3ccccc3c2=O)c([N+](=O)[O-])c1.O=C(O)C(=O)O,-6.31%
4,COc1ccc(NC(=O)COc2ccc(C)cc2)c([N+](=O)[O-])c1,8.91%
5,CCOC(=O)c1ccc(NC(=S)N(CCCN2CCN(CC)CC2)Cc2cccs2)cc1,-40.2%
6,COC(=O)c1cc(NC(=O)CN2CCC(C(N)=O)(N3CCCCC3)CC2)cc(C(=O)OC)c1,5.65%
7,CC(=O)N1CCC(C(=O)Nc2ccccc2)(N(Cc2ccccc2)C(=O)c2cccnc2)CC1,17.6%
8,C/C(=N\Nc1nc2ccccc2[nH]1)c1cccs1,-0.576%
9,CCOc1ccc(CCNC(=O)CN2CCN(Cc3ccccc3F)C2=O)cc1OCC,-0.385%
10,O=S(=O)(Nc1cc(S(=O)(=O)N2CCOCC2)ccc1N1CCOCC1)c1ccc2c(c1)OCCO2,28.4%
11,CCOc1ccccc1CN1CCN(Cc2ccc3cc(F)ccc3n2)CC1CCO (stereo not shown),-44.1%
12,CCCN1C2CCCC1CC(NC(=S)Nc1cc(C)ccc1C)C2 (stereo not shown),8.55%
13,O=C(Cn1nc(C(=O)O)c2ccccc2c1=O)Nc1ccc2c(c1)C(=O)c1ccccc1C2=O,6.96%
14,Cc1c(O[C@@H]2O[C@H](CO)[C@@H](O)[C@H](O)[C@H]2O)ccc2c1oc(=O)c1ccccc12,16.9%
15,CCN(c1ccccc1)S(=O)(=O)c1ccc(F)cc1,8.48%
16,O=C(NC1CCCN(C2Cc3ccccc3C2)C1)c1ccc(F)cc1Cl (stereo not shown),-72.9%
17,COc1cc(NC(=S)NC(=O)c2ccccc2F)ccc1NC(=O)c1ccco1,7.37%
18,COc1ccc(CC2(CO)CCN(Cc3cccnc3)CC2)cc1,1.4%
19,O=C(CN1CCN(S(=O)(=O)c2ccc(F)c(F)c2)CC1)Nc1ccccc1C(=O)NC1CC1,-23.7%
20,Cc1cccc2sc(N(CCCN(C)C)C(=O)COc3ccc(Cl)cc3)nc12.Cl,-6.98%
21,CN1CCN(CC2(O)CCN(S(=O)(=O)c3ccc(Cl)cc3)CC2)CC1,-9.27%
22,CCN(CC)S(=O)(=O)c1ccc(C(=O)NCc2ccc3[nH]c4c(c3c2)CCCC4)cc1,16.4%
23,COc1cccc(CN2CCN(Cc3cccn3-c3cccnc3)CC2CCO)c1 (stereo not shown),-62.2%

row,SMILES,"hERG current change (%, negative = inhibition) at 1uM"
1,O=C(CCC(F)(F)F)N1CCCC(CO)(CCc2ccccc2)C1 (stereo not shown),-3.42%
2,Cc1cc2oc(=O)cc(CN3CCN(Cc4ccccc4)CC3)c2cc1Cl,0.748%
3,COc1ccc(CCC(C)N2CCC(CO)(Cc3ccccc3)CC2)cc1 (stereo not shown),-31.6%
4,CC(=O)c1ccc(S(=O)(=O)N2CCN(c3ccccc3F)CC2)cc1,8.26%
5,N=c1c(S(=O)(=O)c2ccc(Br)cc2)cc2c(=O)n3ccccc3nc2n1C1CCCC1,14.3%
6,Cc1cc(C)nc(N2CCC(CNC(=O)CCc3ccccc3)CC2)n1,20.4%
7,COc1cccc(-c2noc(CCC(=O)NC3CCCCC3)n2)c1,0.894%
8,CC(=O)N1CCCc2cc(S(=O)(=O)NC(C(=O)NC(C)c3ccccc3)C(C)C)ccc21 (stereo not shown),1.38%
9,Cl.OC(COc1ccccc1)CN1C2=NCCCN2c2ccccc21 (stereo not shown),-54.6%
10,O=C1NC(Cc2ccccc2)c2nc3ccc(Cl)cc3c(=O)n2-c2ccc(Cl)cc21 (stereo not shown),10.4%
11,CCC1(C)Cc2ccccc2-c2nc3n(c(=O)c21)CCS3 (stereo not shown),12%
12,COc1ccc(CCn2c(=N)c(C(=O)NCc3ccco3)cc3c(=O)n4cccc(C)c4nc32)cc1,-76.6%
13,Cc1csc(NC(=O)CSc2nnc(CCNC(=O)c3ccc(Cl)c(Cl)c3)n2C)n1,2.76%
14,COC(=O)c1cc2ccsc2n1CC(=O)Nc1ccc(N(C)C)cc1,5.25%
15,O=C(NNS(=O)(=O)c1ccc(F)cc1)c1ccccc1O,13.6%
16,O=C(NCC1CCCO1)c1ccc2c(=O)n(Cc3ccco3)c(SCC(=O)N3CCCC3)nc2c1 (stereo not shown),-54%
17,CCN(CC)CCNc1nc2c(c(=O)[nH]c(=O)n2C)n1CC(O)COc1ccc(Cl)cc1Cl (stereo not shown),-66.1%
18,CCCCCC(=O)N1CCN(CCN=CC2=C(O)CC(c3ccc(OC)c(OC)c3)CC2=O)CC1 (stereo not shown),-56.5%
19,COC(=O)C1=CNC=C(C(=O)OC)C1c1cccc(OC)c1,9.02%
20,O=C(CN1C(=O)C2CCCCN2C(=O)c2ccccc21)N1CCCc2ccccc21 (stereo not shown),15.1%
21,CSc1nnc(Cc2sc(-c3ccccc3)nc2-c2ccccc2)o1,12.1%
22,C/C(=N\NC(=O)c1cccc(F)c1)c1ccc(NC(=O)Cc2ccccc2)cc1,12.8%
23,O=C(COc1ccc(-n2cnnn2)cc1)NCCc1ccc(F)cc1,-5.74%

row,SMILES,"hERG current change (%, negative = inhibition) at 1uM"
1,CCCCc1c(O)nc2sccn2c1=O,5.53%
2,CC[C@H]1CC2CN3CCc4c([nH]c5ccccc45)C(C(=O)OC)(C2)C13.Cl (stereo partly shown),7.18%
3,COc1ccc(C(=O)NC2CC2)cc1OC1CCN(C(C)CSC)CC1 (stereo not shown),-54.2%
4,O=C(CN1CCCCCC1)Nc1ccc(Cl)cc1F,14.6%
5,Cc1nc2sccn2c(=O)c1S(=O)(=O)NCc1ccccc1,9.92%
6,CCN(c1cccc(C)c1)S(=O)(=O)c1ccc(-c2ccc(=O)[nH]n2)o1,12.8%
7,Cc1ccnc(SCc2cc(=O)c(OC(=O)c3ccccc3)co2)n1,15%
8,CC(=O)Nc1ccc(-c2nnn(CC(=O)c3ccccc3)n2)cc1Cl,8.22%
9,Cc1ccc(NC(=O)CSCC(=O)Nc2ccc(S(=O)(=O)N3CCOCC3)cc2)cc1,11.4%
10,CCn1nccc1C(=O)Nc1cc(Cl)ccc1Cl,0.897%
11,COc1cccc(N2CC(C(=O)OC(C)C(=O)c3ccccc3)CC2=O)c1 (stereo not shown),5.64%
12,CCOC(=O)C1(Cc2cccc(F)c2)CCN(Cc2cn(CC)nc2C)CC1,-6.14%
13,CCc1ccccc1NC(=O)CN1CCN(C(=O)C2CCN(C(=O)/C=C/c3ccccc3)CC2)CC1,-74.5%
14,Cc1ccc2c(c1)N(C(=O)CCC(=O)NCCCN1CCN(C)CC1)CC(C)O2 (stereo not shown),8.82%
15,Cc1nc2sccn2c(=O)c1S(=O)(=O)N1CCN(c2ccc(F)cc2)CC1,-23%
16,Cc1ccc(C(O)CN2C3=NCCN3c3ccccc32)cc1.Cl (stereo not shown),-40.9%
17,CC(=O)Nc1ncc(Cc2cccc(Cl)c2)s1,9.23%
18,CCOc1cccc2sc(N(CCCN(C)C)C(=O)c3ccc(C(=O)c4ccccc4)cc3)nc12.Cl,-29.5%
19,N#Cc1cccc(NC(=O)COc2ccc(-n3ccnc3)cc2)c1,-51%
20,Cc1c(C(=O)N2CCN(CCc3ccccc3)CC2)oc2ccccc12,-36%
21,COc1cccc(CN2CCCC(CNC(=O)c3ccc(F)cc3)C2)c1OC (stereo not shown),-12.6%
22,CCOC(=O)C(CC)Sc1nc2c(c(=O)[nH]c(=O)n2C)n1C/C=C(/C)Cl (stereo not shown),-56.9%
